KB-3-1 cytotox – kills parental KB-3-1 adenocarcinoma cells; KB-3-1 viability, CellTiter-Glo ATP luminescence, 72 h; Potency, µM (series often up to 46.1 µM), actives largely listed as cytotoxic; hit rate 1.4% among 400,000; AID 1347075; further: on the % scale 0 is the no-effect control and ±100 the full control effect; nearly all actives have a fitted effect of over 60% in size
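Parental KB-3-1 viability, qHTS format: 72 h compound exposure, 37 °C; CellTiter-Glo; media-only wells and DMSO plates as controls; concentration-effect fits on corrected data.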
MCF10A rerep – DNA re-replication induction in MCF 10a cells | hit rate 2.9% among 350,000 | Potency, µM (titrated, usually from 46.1 µM), for inactives: top-dose activity, positive = re-replication, usual class: activators | MCF 10A DNA re-replication, Hoechst nuclear intensity, 48 h | AID 624296; further: % of control where 0% means no effect; nearly all actives have a fitted effect of over 50% in size
HT1080 IDH1KD tx – kills HT-1080 cells with IDH1 knockdown; hit rate 2% among 360,000; Potency, µM (top dose mostly 46.1 µM), for the others: at the top dose activity, negative = toxicity, actives largely listed as cytotoxic; HT-1080 IDH1 knockdown viability, ATP luminescence, 48 h;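 further: 0% = DMSO wells and -100% = cell-free medium wells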
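Luminescent ATP read-out (CellTiter-Glo, 10 min at room temperature) after 48 h compound exposure at 37 °C gave viability of IDH1-knockdown HT-1080 cells. Activity was normalised to DMSO and cell-free wells, then fitted as concentration-response curves.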
SW480 rereplic – inducers of DNA re-replication in SW480 colon cancer cells; SW480 DNA re-replication, Hoechst DNA content imaging, 48 h; Potency, µM (titrated, usually from 46.1 µM), for inactives: at the top dose re-replication activation, hits mostly activators; hit rate 1.8% among 340,000; AID 624297; further: % of control where 0% means no effect; nearly all actives have a fitted effect of over 55% in size
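Treated cells incubate 48 hr (37 C, 5% CO2), are stained 40 min with Hoechst, and nuclear fluorescence is enumerated; a rise in nuclei with high DNA signal marks re-replication.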
KB-V1 cytotox – KB-V1 MDR subline cytotoxicity | KB-V1 MDR cells viability, CellTiter-Glo, 72 h | Potency, µM (highest dose often 46.1 µM), most hits filed as cytotoxic | hit rate 3.4% among 400,000 | AID 1347076; further: on the % scale 0 is the no-effect control and ±100 the full control effect; nearly all actives have a fitted effect of over 60% in size
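qHTS viability screen in drug-selected KB-V1 MDR cells: 72 h compound treatment at 37 degrees C, ATP luminescence end point.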
HT1080NT lethal – kills 2HG-producing HT-1080-NT fibrosarcoma cells | HT-1080-NT fibrosarcoma viability, CellTiter-Glo ATP luminescence, 48 h | Potency, µM (titrated, usually from 46.1 µM), for inactives: at the highest dose activity, negative = less viability, hits mostly cytotoxic | hit rate 1.6% among 360,000 | AID 686970;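 further: NT is the 2HG producing partner of a matched IDH1 knockdown line; 0% = DMSO-treated cells and -100% = media-only wells without cells; nearly all actives have a fitted effect of over 55% in size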
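A 48-hour cytotoxicity screen used HT-1080-NT cells plated 2 hours before compound delivery. ATP-based CellTiter-Glo luminescence measured viability, normalized to DMSO and no-cell controls.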
Starred values were filed as active, the others as inactive; i = inactive; u = inconclusive; x = no result given. A selection: hits, their analogues and other compounds. The true share with any hit is near 7.9%. The call rests on the fitted dose curve; in most records, active means well fitted curve in the direction sought with a large enough effect; inconclusive means small, poorly fitted or top-dose-only effect, or another doubt; inactive means no such curve, though single readings can be large; an effect the other way counts as inactive or inconclusive. Potency means the concentration at half of the fitted maximal effect.

SMILES	KB-3-1 cytotox	MCF10A rerep	HT1080 IDH1KD tx	SW480 rereplic	KB-V1 cytotox	HT1080NT lethal
CCOc1ccc(C)cc1S(=O)(=O)n1cnc2ccccc21	13µM*	23µM*	13µM*	u	u	9.2µM*
Cc1ccc(NC(=O)CN2C(=O)C(C)Oc3ccccc32)nc1 (stereo not given)	i	2%	u	-4%	15µM*	8%
CCCCN(CC)CCCNC(=O)CC1Oc2ccccc2NC1=O (stereo not given)	i	2%	0%	-2%	i	3%
CC(C)(C)c1ccc(C2CC2C(=O)N/N=C\c2ccc[nH]2)cc1 (stereo not given)	15µM*	u	1.6µM*	u	u	2.6µM*
COc1ccc(Cn2cc(CN3CC(N4CCSCC4)CS3(=O)=O)nn2)cc1 (stereo not given)	i	x	0%	x	u	14%
CCCc1nc2ccccc2c(C(=O)OCC(=O)NCc2ccco2)c1CC	i	18%	-23%	-7%	5.8µM*	-5%
Cc1ccc2nc3c(cc(C(=O)NC4CCS(=O)(=O)C4)n3Cc3ccccc3)c(=O)n2c1 (stereo not given)	i	23µM*	7%	23µM*	i	8%
COc1ccc(C)cc1NC(=O)C(Sc1nnc2ccccn12)c1ccccc1 (stereo not given)	i	0%	-6%	-2%	3.3µM*	-3%
N#C/C(=C\N1CCN(Cc2ccc3c(c2)OCO3)CC1)c1nc2ccccc2s1	u	21µM*	u	u	21µM*	u
COc1ccc(NC(=O)CSc2nc(N)cc(N)n2)cc1S(=O)(=O)N1CCCCC1	i	-13%	0%	-5%	i	2%
Cc1ccc(CNC(=O)C2CCCN(Cc3nc(-c4cccc(C)c4)oc3C)C2)cc1 (stereo not given)	i	x	x	x	i	x
O=C(N/N=C/c1cc(Cl)ccc1O)c1ccc(Br)cc1	u	14%	5.8µM*	1.6µM*	u	9.2µM*
CN(C)C(=O)CSc1nnc(-c2cc(-c3cccs3)nc3ccccc23)o1	i	10µM*	-7%	u	u	0%
O=C(Cn1nnc(-c2ccccc2)n1)Nc1ccc2c(c1)OCO2	i	-3%	-4%	-5%	i	-5%
COc1cc2nc(N3CCCN(C)CC3)nc(NC3CCN(C)CC3)c2cc1OC	x	x	-11%	x	x	-9%
O=C1CCCC2=C1C(c1ccc(OS(=O)(=O)c3ccc(Cl)cc3)cc1)C1=C(CCCC1=O)O2	u	u	12%	11%	4.6µM*	6%
O=[N+]([O-])c1ccc(/C=C2\CCC(C3=CCCC3)=C2N2CCOCC2)cc1	i	23µM*	-17%	u	u	1%
Cc1cc(NC(=O)NC(=O)c2ccccc2NC(=O)CN(C)C)ccc1Oc1ncc(Br)cn1	2.9µM*	15µM*	u	6.5µM*	2.1µM*	u
O=C(O)c1ccc2c(c1)ncn2C1CCCC1	i	5%	1%	-11%	i	-8%
O=C(O)CCN1C(=O)/C(=C\c2ccncc2)SC1=S	i	5%	0%	1%	i	-6%
O=Cc1ccccc1Oc1ccccc1	i	-8%	0%	1%	u	0%
CC(=O)c1c(C)oc2ccc(N(C(=O)c3ccncc3)S(=O)(=O)c3ccc(F)cc3C)cc12	u	x	x	x	i	x
Cc1oc2ccc(O)cc2c1C(=O)OC(C)C	i	16%	-19%	4%	i	-3%

Assay outcomes from PubChem BioAssay.
